# Test results taken from PubChem BioAssay.
# A number with no mark means an inactive call. Active and inactive are the calls of the source.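 The calls were made as follows, unless noted: active = binding below the plate cutoff, the plate median minus 3 SD, with a reading above zero; inconclusive = below the plate cutoff but reading exactly zero; inactive = the rest.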
# System: not listed separately
# Experiment: cytosolic pH regulators acting via V-ATPase – S. cerevisiae, pHLuorin, HTS validation (AID 504600; in the data active = response above about 15%;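 also: plate controls were DMSO for no effect and reference compound for full effect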)
# Conditions: V-ATPase proton transport, at 10 µM, stronger effect = higher value
row,SMILES,response
1,C[C@]12CC[C@@H]3c4ccc(OS(=O)(=O)O)cc4CC[C@H]3[C@@H]1CCC2=O,3.54%
2,O=C1C2C3C=CC(C4CC34)C2C(=O)N1/N=C/c1ccc(-c2ccc([N+](=O)[O-])cc2)o1 (stereo not given),1.6%
3,Cc1oc2ccc(OC(=O)c3cccs3)cc2c1C(=O)OC(C)C,-4.85%
4,COc1ccc(CCN(C)CC(=O)Nc2cc(C)nc3ccccc23)cc1OC,-0.15%
5,C[C@]12C=CC(=O)C=C1CCC1C3CC[C@](O)(C(=O)CO)[C@@]3(C)CC3OC312 (stereo not given in full),-0.61%
6,c1ccc2c(c1)CCCC2C1=NCCN1 (stereo not given),1.56%
7,C=CCc1cc(Cl)ccc1OCCOCCN(C)C,-5.95%
8,COc1cc2c(cc1OC)C(Cc1ccc(O)cc1)N(C)CC2 (stereo not given),0.76%
9,CCOc1ccc(C(=O)Nc2ccc(N3CCN(C(C)=O)CC3)cc2)cc1[N+](=O)[O-],0.55%
10,OCCN(CCO)c1ccc2ccccc2c1,4.81%
11,COc1ccc(CN(C)CCc2ccccn2)cc1OC,20.5% (active)
12,CC(=O)OCC1OC(n2ccc(=O)[nH]c2=O)C(O)C1O (stereo not given),-3.65%
13,CC(=O)N1N=C(c2cccs2)CC1c1ccc(C)o1 (stereo not given),-0.52%
14,Cc1cc(C)c2c(CCl)cc(=O)oc2c1,63.9% (active)
15,NC12CC3CC(CC(C3)C1)C2,3.04%
16,CC12CCC(C(=O)N3CCCCC3)([C@H](Br)C1=O)C2(C)C (stereo not given in full),0.52%
17,CC(NCCC(c1ccccc1)c1ccccc1)c1ccccc1 (stereo not given),13.1%
18,O=P(O)(O)CP(=O)(O)O,-0.51%
19,CCCCC[C@H](O)/C=C/[C@@H]1[C@@H](C/C=C\CCCC(=O)OC)[C@@H](O)C[C@H]1O,-0.57%
20,Cc1cc(C(C)(C)C)cc(C)c1CC1=NCCN1,-7.49%

row,SMILES,response
1,CC1CCCc2sc3ncn(N)c(=N)c3c21 (stereo not given),3.56%
2,O=C1NC2(Nc3ccccc31)C(=O)Nc1ccc(Br)cc12 (stereo not given),1.05%
3,Cc1cc(-c2ccccc2)nnc1NCCN1CCOCC1,-0.98%
4,Cc1ccccc1OCC(O)CN1CCN(C)CC1 (stereo not given),-0.77%
5,COc1cc(/C=C/C(=O)N2CCCC2)cc(OC)c1OC,0.86%
6,CNCCCN1c2ccccc2CCc2ccccc21,0.46%
7,Nc1c2c(nc3ccccc13)CCCC2,7.21%
8,COc1ccc(C2C3C(C)=NN=C3CC(C)(O)C2C(C)=O)cc1 (stereo not given),2.14%
9,O=c1c2ccccc2nnn1Cc1cccc2ccccc12,3.28%
10,CC1(C)CC(=O)C(C(=O)CCCCC(=O)C2C(=O)CC(C)(C)CC2=O)C(=O)C1,-8.22%
11,COC(=O)c1ccc(CC(=O)c2ccc(O)cc2O)o1,18.1% (active)
12,O=C(CCCCCCCC(=O)c1ccccc1)c1ccccc1,-4.73%
13,CC(=O)OC[C@H]1O[C@@H](n2ncc(=O)[nH]c2=O)[C@H](OC(C)=O)[C@@H]1OC(C)=O,-0.17%
14,CC1CNCCN1S(=O)(=O)c1cccc2cnccc12 (stereo not given),1.37%
15,COc1cc(C2C(C(=O)c3ccc(C)o3)=C(O)C(=O)N2Cc2cccnc2)ccc1O (stereo not given),4.05%
16,Cc1ccccc1NC(=O)C1c2ccccc2Oc2ccccc21,-0.9%
17,COc1ccc(-c2coc3cc(O)cc(O)c3c2=O)cc1,1.71%
18,Nc1cccc(C(=O)O)c1,3.11%
19,CCN1CCN(C(=O)N[C@@H](C(=O)N[C@@H]2C(=O)N3[C@@H]2SC(C)(C)[C@@H]3C(=O)O)c2ccccc2)C(=O)C1=O,1.38%
20,COCCc1ccc(OCC(O)CNC(C)C)cc1 (stereo not given),1.04%

# System: anti-desmoglein-3 scFv antibody binding to human DSG3
# Experiment: blockers of pathogenic pemphigus antibody–desmoglein-3 binding – biochemical, validation compound set, bead-based, flow cytometry, pilot screen (AID 588368);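 also: signal is the median channel fluorescence of bead-bound GFP antibody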
# Conditions: Protein G beads, DSG3-Fc, scFv-GFP binding, at 10 µM, stronger effect = lower value
row,SMILES,binding (% of control) [%]
1,C[C@]12CC[C@@H]3c4ccc(OS(=O)(=O)O)cc4CC[C@H]3[C@@H]1CCC2=O,104
2,O=C1C2C3C=CC(C4CC34)C2C(=O)N1/N=C/c1ccc(-c2ccc([N+](=O)[O-])cc2)o1 (stereo not given),102
3,Cc1oc2ccc(OC(=O)c3cccs3)cc2c1C(=O)OC(C)C,105
4,COc1ccc(CCN(C)CC(=O)Nc2cc(C)nc3ccccc23)cc1OC,96.8
5,C[C@]12C=CC(=O)C=C1CCC1C3CC[C@](O)(C(=O)CO)[C@@]3(C)CC3OC312 (stereo not given in full),102
6,c1ccc2c(c1)CCCC2C1=NCCN1 (stereo not given),101
7,C=CCc1cc(Cl)ccc1OCCOCCN(C)C,102
8,COc1cc2c(cc1OC)C(Cc1ccc(O)cc1)N(C)CC2 (stereo not given),108
9,CCOc1ccc(C(=O)Nc2ccc(N3CCN(C(C)=O)CC3)cc2)cc1[N+](=O)[O-],99.4
10,OCCN(CCO)c1ccc2ccccc2c1,103
11,COc1ccc(CN(C)CCc2ccccn2)cc1OC,98.7
12,CC(=O)OCC1OC(n2ccc(=O)[nH]c2=O)C(O)C1O (stereo not given),97.7
13,CC(=O)N1N=C(c2cccs2)CC1c1ccc(C)o1 (stereo not given),96.7
14,Cc1cc(C)c2c(CCl)cc(=O)oc2c1,96.2
15,NC12CC3CC(CC(C3)C1)C2,102
16,CC12CCC(C(=O)N3CCCCC3)([C@H](Br)C1=O)C2(C)C (stereo not given in full),98.5
17,CC(NCCC(c1ccccc1)c1ccccc1)c1ccccc1 (stereo not given),116
18,O=P(O)(O)CP(=O)(O)O,101
19,CCCCC[C@H](O)/C=C/[C@@H]1[C@@H](C/C=C\CCCC(=O)OC)[C@@H](O)C[C@H]1O,116
20,Cc1cc(C(C)(C)C)cc(C)c1CC1=NCCN1,98.5

row,SMILES,binding (% of control) [%]
1,CC1CCCc2sc3ncn(N)c(=N)c3c21 (stereo not given),98.2
2,O=C1NC2(Nc3ccccc31)C(=O)Nc1ccc(Br)cc12 (stereo not given),98.7
3,Cc1cc(-c2ccccc2)nnc1NCCN1CCOCC1,109
4,Cc1ccccc1OCC(O)CN1CCN(C)CC1 (stereo not given),103
5,COc1cc(/C=C/C(=O)N2CCCC2)cc(OC)c1OC,95.1
6,CNCCCN1c2ccccc2CCc2ccccc21,109
7,Nc1c2c(nc3ccccc13)CCCC2,104
8,COc1ccc(C2C3C(C)=NN=C3CC(C)(O)C2C(C)=O)cc1 (stereo not given),101
9,O=c1c2ccccc2nnn1Cc1cccc2ccccc12,99
10,CC1(C)CC(=O)C(C(=O)CCCCC(=O)C2C(=O)CC(C)(C)CC2=O)C(=O)C1,114
11,COC(=O)c1ccc(CC(=O)c2ccc(O)cc2O)o1,109
12,O=C(CCCCCCCC(=O)c1ccccc1)c1ccccc1,98.9
13,CC(=O)OC[C@H]1O[C@@H](n2ncc(=O)[nH]c2=O)[C@H](OC(C)=O)[C@@H]1OC(C)=O,109
14,CC1CNCCN1S(=O)(=O)c1cccc2cnccc12 (stereo not given),96.3
15,COc1cc(C2C(C(=O)c3ccc(C)o3)=C(O)C(=O)N2Cc2cccnc2)ccc1O (stereo not given),99.4
16,Cc1ccccc1NC(=O)C1c2ccccc2Oc2ccccc21,105
17,COc1ccc(-c2coc3cc(O)cc(O)c3c2=O)cc1,101
18,Nc1cccc(C(=O)O)c1,102
19,CCN1CCN(C(=O)N[C@@H](C(=O)N[C@@H]2C(=O)N3[C@@H]2SC(C)(C)[C@@H]3C(=O)O)c2ccccc2)C(=O)C1=O,103
20,COCCc1ccc(OCC(O)CNC(C)C)cc1 (stereo not given),105
